FLuc modulator = counter-screen for miR-21 project: firefly luciferase inhibitors or activators | AID 588342 | purified FLuc, Km substrates, luminescence inhibition | 360,000 tested, 6.9% active | P08659 | Potency, µM (highest dose often 57.5 µM), without a hit: top-dose activity change, negative = inhibition, most hits filed as inhibitors;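 further: plate controls were vehicle for no effect and reference inhibitor for full effect; nearly all actives have a fitted effect of over 55% in size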
Target sequence (P08659 whole entry, looked up): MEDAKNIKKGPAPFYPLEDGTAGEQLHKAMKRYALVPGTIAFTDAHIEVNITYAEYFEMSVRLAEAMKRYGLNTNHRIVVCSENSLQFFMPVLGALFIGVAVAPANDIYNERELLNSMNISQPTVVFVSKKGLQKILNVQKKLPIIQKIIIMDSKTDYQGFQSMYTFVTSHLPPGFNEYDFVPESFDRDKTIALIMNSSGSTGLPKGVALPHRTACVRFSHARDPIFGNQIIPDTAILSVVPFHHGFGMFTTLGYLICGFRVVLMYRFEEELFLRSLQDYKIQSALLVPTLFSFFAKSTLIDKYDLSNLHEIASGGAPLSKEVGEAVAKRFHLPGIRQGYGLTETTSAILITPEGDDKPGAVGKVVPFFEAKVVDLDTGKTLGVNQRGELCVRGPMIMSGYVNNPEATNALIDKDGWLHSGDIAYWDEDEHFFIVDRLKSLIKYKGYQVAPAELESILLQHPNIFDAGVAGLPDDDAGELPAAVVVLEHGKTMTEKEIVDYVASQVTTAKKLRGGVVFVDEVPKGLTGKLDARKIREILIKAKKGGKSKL
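Purified P. pyralis luciferase (10nM final) with 10uM D-luciferin and 10uM ATP (Km levels) in 50mM Tris acetate pH 7.5, 10mM Mg acetate, 0.01% Tween-20, 0.05% BSA; qHTS 6-point titration, ~60 µM downward; luminescence read.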
ELG1 genotox = inducers of genotoxicity in HEK293T ELG1-luciferase cells; HEK293T ELG1-luciferase reporter, luminescence, 16 h; Potency, µM (highest dose often 46 µM), for inactives: at the top dose activity change, positive = activation, hits mostly activators; 330,000 tested, 1.3% active; AID 504466; further: % of control where 0% means no effect; nearly all actives have a fitted effect of over 60% in size
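Genotoxicity was scored as increased ELG1-luciferase reporter signal, measured by ONE-Glo luminescence (30 min, room temperature). Compound or vehicle exposure of the HEK293T reporter cells lasted 16 hr at 37°C.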
Rab9 prom act = activators of Rab9 promoter; Huh7 Rab9 promoter-luciferase reporter, luminescence, 24 h; 320,000 tested, 2.8% active; AID 485297; Potency, µM (highest dose often 9.22 µM), for inactives: at the highest dose activation, negative = inhibition, usual class: activators; further: % of control where 0% means no effect; nearly all actives have a fitted effect of over 60% in size
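Huh7 reporter line, Rab9 promoter upstream of luciferase. Compound exposure 24 h at 37 °C in reduced-serum medium with 10% FBS. Read-out: luminescence.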
Luc counter = blocks Kinase-Glo luciferase, a counter-screen artifact | Q27757 | Kinase-Glo luciferase, ATP luminescence, 8 min | Potency, µM (top dose mostly 38.3 µM), without a hit: at the highest dose activity change, negative = inhibition, actives largely listed as inhibitors | 200,000 tested, 0.28% active; further: on the % scale 0 is the no-effect control and ±100 the full control effect; nearly all actives have a fitted effect of over 60% in size
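Light output from Kinase-Glo luciferase with luciferin and 10 uM ATP in 50 mM imidazole pH 7.2, KCl, MgCl2, Tween 20, BSA; compound pin-delivered, 8-min ambient incubation, then luminescence read.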
NPC1 promoter act = activators of NPC1 promoter. AID 485313. Potency, µM (top dose mostly 9.22 µM), inactives show at the highest dose activation, actives largely listed as activators. 320,000 tested, 2.4% active. Huh7 NPC1 promoter luciferase reporter, 24 h; further: % of control where 0% means no effect; nearly all actives have a fitted effect of over 60% in size
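Readout is luciferase luminescence, reflecting NPC1 promoter activation in stably transfected Huh7 cells after 24 h compound exposure at 37 °C in reduced-serum medium with 10% FBS.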
SMN2 splice up = enhancers of SMN2 splice variant expression | Potency, µM (series often up to 46.1 µM), for the others: at the highest dose activity change, positive = activation, most hits filed as activators | 210,000 tested, 2.8% active | HEK293 SMN2-luciferase splicing reporter, luminescence, 30-36 h; further: % of control where 0% means no effect; nearly all actives have a fitted effect of over 55% in size
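qHTS luciferase splicing reporter: luminescence rises when SMN2 exon 7 is included in transfected HEK293 cells. Compound exposure lasted 30-36 h at 37C, with 4.5 mM final sodium butyrate as control, followed by a ONE-Glo read.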
* marks the source's active call; other numbers are inactive results; [ ] = remark or other dose. Most compounds without a hit are left out; they make up all but 7.3% or so of the library. The call rests on the fitted dose curve; in most records, active means well fitted curve in the direction sought with a large enough effect; inconclusive means small, poorly fitted or top-dose-only effect, or another doubt; inactive means no such curve, though single readings can be large; an effect the other way counts as inactive or inconclusive. Potency means the concentration at half of the fitted maximal effect.

`O=C(NC1=C(Nc2ccc(F)cc2)C(=O)c2ccccc2C1=O)c1ccc(Cl)cc1` gave FLuc modulator -17.5%, ELG1 genotox -1.8%, Rab9 prom act -2.7%, Luc counter -11.0%, NPC1 promoter act 1.4% and SMN2 splice up 12.8%.
COc1cc(/C=N\Nc2nc3ccccc3o2)cc(OC)c1OC was read as FLuc modulator inconclusive, ELG1 genotox 11.9%, Rab9 prom act 23.9%, Luc counter -4.6%, NPC1 promoter act inconclusive and SMN2 splice up 3.5%.
O=S(=O)(/N=C(/Nc1nccs1)c1ccc(F)cc1)c1ccccc1 was read as ELG1 genotox -0.1%.
Cc1oc(=O)c(NC(=O)c2ccccc2)cc1C(=O)c1ccccc1 was read as FLuc modulator 15.1µM*, ELG1 genotox inconclusive, Rab9 prom act 2.24µM*, Luc counter -1.1%, NPC1 promoter act inconclusive and SMN2 splice up 26.0%.
For CC(=O)Nc1ccc(/C=N/Nc2nncc3ccccc23)cc1 the results were FLuc modulator 12µM*, ELG1 genotox 15.4%, Rab9 prom act 1.12µM* and NPC1 promoter act 2.82µM*.
`O=C(CCCC(=O)OCC(=O)c1ccc(F)cc1)Nc1cc(C(F)(F)F)ccc1Cl` gave FLuc modulator 12µM*, ELG1 genotox 1.7%, Rab9 prom act -0.8%, Luc counter -4.5%, NPC1 promoter act 1.6% and SMN2 splice up 20.2%.
For CCOC(=O)c1sc(-c2ccc(Br)cc2)cc1N the results were FLuc modulator 4.78µM*, ELG1 genotox inconclusive, Rab9 prom act 2.82µM*, Luc counter -1.4%, NPC1 promoter act 2.24µM* and SMN2 splice up 12.6µM*.
`COc1ccc(-c2csc(C)n2)cc1Br` gave FLuc modulator 15.1µM*, ELG1 genotox inconclusive, Rab9 prom act 24.7%, Luc counter -5.6%, NPC1 promoter act 13.7% and SMN2 splice up 16.6%.
COc1cc(NC(=O)c2nc3nc(C)cc(C(F)F)n3n2)c(OC)cc1Cl was read as FLuc modulator 2.2% and SMN2 splice up -5.9%.
For COc1cccc(NC(=O)c2ccc3c(c2)CCCC3)c1 the results were FLuc modulator 1.2µM*, ELG1 genotox 2.59µM*, Rab9 prom act 1.41µM* and NPC1 promoter act 1.41µM*.
`COc1ccc(/C=N/n2c(SC)nnc(C(C)(C)C)c2=O)c(OC)c1` gave FLuc modulator -3.7%, ELG1 genotox -3.1%, Rab9 prom act -2.3%, Luc counter -5.9%, NPC1 promoter act -2.8% and SMN2 splice up -7.3%.
`Cc1ccc(-c2csc(NC(=O)C3CSC4(C)CCC(=O)N34)n2)cc1` (stereo not drawn) gave FLuc modulator -2.9%, ELG1 genotox 13.8%, Rab9 prom act 10.4% and NPC1 promoter act -2.0%.
Screening O=C(CNc1cccc(C(F)(F)F)c1)Nc1cccc(S(=O)(=O)N2CCCC2)c1 returned FLuc modulator -2.1%, ELG1 genotox -4.4%, Rab9 prom act -7.9% and NPC1 promoter act -1.8%.
CCn1c(=N)n(CC(=O)c2ccc(Cl)c(Cl)c2)c2ccccc21 was read as FLuc modulator inconclusive, ELG1 genotox 15.1%, Rab9 prom act 3.98µM* and NPC1 promoter act 4.47µM*.
Cc1ccc(-c2cc(=O)c3cc(F)ccc3[nH]2)cc1 was read as FLuc modulator 26.9µM*, ELG1 genotox 12.2%, Rab9 prom act 15.6%, Luc counter -1.3%, NPC1 promoter act 0.6% and SMN2 splice up inconclusive.
For COc1ccc(/C=C2\COc3ccccc3C2=O)c(OC)c1 the results were FLuc modulator 4.78µM*, ELG1 genotox inconclusive, Rab9 prom act 0.0% and NPC1 promoter act -17.2%.
CN(Cc1ccccc1)C(=O)COC(=O)c1cc(S(=O)(=O)N(C)C)ccc1N1CCCC1 was read as FLuc modulator -1.5%, ELG1 genotox 1.2%, Rab9 prom act -4.0% and NPC1 promoter act 3.7%.
`COc1ccc(-c2cn3cccnc3n2)cc1NC(=O)Nc1cc(C)ccc1C` gave FLuc modulator 2.39µM*, Rab9 prom act 4.4%, NPC1 promoter act 18.8% and SMN2 splice up 10.3%.
`CC(C)(C)c1ccc(C(=O)Nc2cccc3ncccc23)cc1` gave FLuc modulator 13.5µM*, ELG1 genotox -4.5%, Rab9 prom act 4.7% and NPC1 promoter act -1.8%.
Screening CCOc1cccc(CN2CCCC(N3CCN(c4cccc(Cl)c4)CC3)C2)c1O (stereo not drawn) returned FLuc modulator 4.2%, ELG1 genotox -15.4%, Rab9 prom act -2.3% and NPC1 promoter act 1.7%.
Screening CC#CCOC(=O)c1c(C)nc2sc3c(c2c1N)CCC(O)C3 (stereo not drawn) returned FLuc modulator inconclusive, ELG1 genotox 16.4µM*, Rab9 prom act -23.8%[46.1 µM], Luc counter -0.6%, NPC1 promoter act -10.0%[46.1 µM] and SMN2 splice up -59.3%.
Screening NC(=O)c1ccc(NC(=O)C2CCCO2)cc1 (stereo not drawn) returned FLuc modulator -1.7%, ELG1 genotox -0.8%, Rab9 prom act -0.8%, Luc counter 6.1%, NPC1 promoter act -4.2% and SMN2 splice up -1.2%.
`OCc1cn(-c2ccc(Cl)cc2)nn1` gave FLuc modulator 1.9%, ELG1 genotox 7.3%, Rab9 prom act -4.7%, Luc counter -1.8%, NPC1 promoter act -0.3% and SMN2 splice up -7.0%.
O=C(COC(=O)CNC(=O)C1CCCCC1)Nc1ccc2ccccc2c1 was read as FLuc modulator -9.9%, ELG1 genotox 13.0%, Rab9 prom act 20.1%, Luc counter -0.1%, NPC1 promoter act 1.9% and SMN2 splice up 7.3%.
`O=C(N/N=C/c1cc([N+](=O)[O-])ccc1O)c1cccc(N2CCCC2=O)c1` gave FLuc modulator -13.2%, ELG1 genotox 7.7%, Rab9 prom act 6.0% and NPC1 promoter act -10.4%.
Screening O=C(N/N=C/c1cccs1)c1cc(-c2ccc3ccccc3c2)n[nH]1 returned FLuc modulator -16.5%, ELG1 genotox -0.3%, Rab9 prom act -9.1%, Luc counter 0.8%, NPC1 promoter act 6.9% and SMN2 splice up -0.8%.
`COc1cc(/C=N/Nc2nc3ccccc3o2)cc(OC)c1O` gave FLuc modulator 15.1µM*, ELG1 genotox 14.8%, Rab9 prom act 8.1%, Luc counter -0.9%, NPC1 promoter act 1.0% and SMN2 splice up -6.5%.
For Cc1ccc(S(=O)(=O)CCC(=O)OCC(=O)N(Cc2ccccc2)C(C)C)cc1 the results were FLuc modulator -0.1%, ELG1 genotox 1.7%, Rab9 prom act -1.1% and NPC1 promoter act -0.5%.
`O=C1C(=O)c2c(C(=O)c3ccccc3)coc2-c2ccccc21` gave FLuc modulator inconclusive, ELG1 genotox 10µM*, Rab9 prom act 1.8%, Luc counter -5.5%, NPC1 promoter act 1.0% and SMN2 splice up -2.4%.
Screening O=C(Nc1ncccc1O)c1ccc(Oc2ccccc2)cc1 returned FLuc modulator 6.75µM*, ELG1 genotox 9.2µM*, Rab9 prom act 2.82µM* and NPC1 promoter act 1.78µM*.

From PubChem
